For orientation: inhibition means the change of the read-out against control, counted positive when it falls.

In all, about 190,000 compounds went through this assay and about 130 (0.068%) were called active. Many of the other results were omitted from the sample, so actives are more common in it than they were. A number with no mark means an inactive call. Rule as the data show it: active = inhibition above about 40%; inactive = the rest.

The test deals with ATP-dependent translocase ABCB1 (Homo sapiens) (UniProt P08183). As to the kind of experiment: ABCB1 efflux pump inhibitors, primary screen, cell-based, multiplex, flow cytometry, ABCG2 counter-screen (AID 1326).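 Also: 0% = vehicle and 100% = reference inhibitor.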 Particulars: CCRF-Adr cells, JC-1 efflux, at 6.6 µM, stronger effect = higher value.
Sequence of ATP-dependent translocase ABCB1 (Homo sapiens) (P08183 whole entry, looked up): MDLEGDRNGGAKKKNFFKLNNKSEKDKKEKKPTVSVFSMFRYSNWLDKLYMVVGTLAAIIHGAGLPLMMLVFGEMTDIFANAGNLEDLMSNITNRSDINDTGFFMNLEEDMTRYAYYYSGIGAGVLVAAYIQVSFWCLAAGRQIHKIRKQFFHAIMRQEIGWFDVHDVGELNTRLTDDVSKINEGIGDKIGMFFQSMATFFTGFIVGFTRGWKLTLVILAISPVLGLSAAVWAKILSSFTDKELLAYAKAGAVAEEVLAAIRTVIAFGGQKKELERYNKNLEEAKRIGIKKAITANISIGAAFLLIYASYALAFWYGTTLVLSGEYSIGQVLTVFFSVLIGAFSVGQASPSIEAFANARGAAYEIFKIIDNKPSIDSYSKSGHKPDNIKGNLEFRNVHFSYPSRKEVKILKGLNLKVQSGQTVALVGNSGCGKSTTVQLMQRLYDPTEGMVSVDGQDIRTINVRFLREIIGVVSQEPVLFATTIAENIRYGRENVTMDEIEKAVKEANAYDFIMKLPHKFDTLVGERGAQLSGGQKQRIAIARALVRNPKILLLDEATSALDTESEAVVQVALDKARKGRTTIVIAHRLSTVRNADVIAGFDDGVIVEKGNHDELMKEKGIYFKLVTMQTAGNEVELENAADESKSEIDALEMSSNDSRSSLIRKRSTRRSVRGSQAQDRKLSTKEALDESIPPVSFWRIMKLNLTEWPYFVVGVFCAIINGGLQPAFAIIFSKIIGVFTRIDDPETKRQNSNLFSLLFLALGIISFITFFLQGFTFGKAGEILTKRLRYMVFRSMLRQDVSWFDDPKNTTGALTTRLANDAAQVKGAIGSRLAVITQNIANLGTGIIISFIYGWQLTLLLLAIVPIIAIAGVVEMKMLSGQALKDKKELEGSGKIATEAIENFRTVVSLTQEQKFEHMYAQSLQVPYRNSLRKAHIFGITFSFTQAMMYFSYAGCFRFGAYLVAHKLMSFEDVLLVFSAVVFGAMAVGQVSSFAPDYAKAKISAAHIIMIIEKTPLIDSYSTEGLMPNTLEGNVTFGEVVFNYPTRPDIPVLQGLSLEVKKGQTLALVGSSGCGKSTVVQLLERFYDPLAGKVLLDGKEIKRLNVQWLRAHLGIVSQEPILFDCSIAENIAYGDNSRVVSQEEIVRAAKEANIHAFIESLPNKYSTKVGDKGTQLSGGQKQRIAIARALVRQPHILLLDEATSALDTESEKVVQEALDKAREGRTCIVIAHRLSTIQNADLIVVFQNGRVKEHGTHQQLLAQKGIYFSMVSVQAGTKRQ
Consider `C/C(=N\NC(=O)C(N)=O)c1ccc2c(c1)OCCO2`, for which the inhibition was 1.58%.
Take `COC(=O)c1ccc(C(NC(=O)OCc2ccccc2)/C(C)=C/[C@@H](C)C(=O)NCc2ccc(OC)c(OC)c2)cc1` (stereo not given in full): the inhibition is 9.15%.
The value for `CCCNCc1cc(OCC)c(OCC(=O)Nc2ccccc2)cc1Br` was 0.07%; that for `CCCCCc1nnc(NC(=O)c2ccc(=O)n(C)n2)s1` was 0.44%.
As for `N=C1C(c2nc3ccccc3s2)=C(O)CN1NC(=O)c1ccc([N+](=O)[O-])cc1`, the inhibition was -0.23%.
For the compound `CN(C)c1ccc(Nc2c3c4c(cccc4n(C)c2=O)C(=O)c2ccccc2-3)cc1`, the inhibition was 13.5%.
In the case of `Cc1c(CCOC(=O)CC23CC4CC(CC(C)(C4)C2)C3)sc[n+]1Cc1ccc([N+](=O)[O-])cc1`, the inhibition is 53.8% (active).
With `Cc1nc(CN2CCN(C(=O)CCc3nnc(Cc4c[nH]c5ccccc45)o3)CC2)cs1`, the inhibition is -1.57%.
For `COCCn1c(C)cc(C(=O)CSc2nc3ccccc3c(=O)n2C(C)COC)c1C` (stereo not given), the inhibition is 2.97%.
Next, `O=S(=O)(c1ccc(-c2ccccc2)cc1)N1CCCC1`: 1.29%; `COc1ccc(CN2CCNC(=O)C2CC(=O)N(C)Cc2ccccn2)cc1OC` (stereo not given): 0.3%.
In the case of `Cc1ccccc1-c1n[nH]c(=S)n1C`, the inhibition is -0.08%.
As for `O=S(=O)(Cc1ccccc1)c1nc2ccccc2n1Cc1ccccn1`, the inhibition is 1.49%.
As for `CC(C)OCCCNC(=O)c1ccc(C2SCC(=O)N2Cc2ccco2)cc1` (stereo not given), the inhibition is 1.04%.
In the case of `O=C(C1CC1)N1N=C2CCCCC2C1(O)C(F)(F)F` (stereo not given), the inhibition is 0.21%.
Turning to `Cc1ccc(SCCC(=O)OCC(=O)Nc2ncc(Cl)cc2Cl)cc1`, the inhibition was 0.04%.
Next, `O=C(NCCc1ccccc1)C1CCC(Cn2c(=O)c3ccccc3n(Cc3cccnc3)c2=O)CC1` (stereo not given): 4.02%; `COc1cccc(C(O)Cc2nc3ccccc3n2C)c1OC` (stereo not given): -0.47%; `COc1cccc(OC)c1C(=O)OCC(=O)/C(C#N)=C(\C)N`: 0.08%.
Regarding `CCCN1CNC(=S)N(CCc2ccccc2)C1`, the inhibition is 0.53%.
As to `C=C(C)c1cccc(C(C)(C)NC(=O)NCCN(CC)CC)c1`, the inhibition is 0.61%.
Take `Cc1ccc(Nc2c(F)c(F)c(F)c(F)c2C(=O)O)c(C)c1`: the inhibition was -0.24%.
Next, `OC1CSc2nc3ccccc3n2C1` (stereo not given): -0.99%; `O=C(N/N=C/c1ccc([N+](=O)[O-])o1)c1cccc(S(=O)(=O)N2CCOCC2)c1`: 1.78%.
The value for `Cc1ccc(C)c(-n2nnnc2SCC(=O)c2c(N)n(C)c(=O)n(C)c2=O)c1` was -0.82%; that for `CC/C(=N\NC(=O)c1ccccc1Cl)c1ccc(Br)s1` was 1.38%; that for `COc1ccc(Cl)cc1NC(=O)[C@@H]1CCCN1C(=O)c1cccs1` was 1.1%.
The value for `CC(=O)Nc1ccc(C(=O)CSc2nc3ccc(C)cc3[nH]2)cc1` was -0.95%.
Take `O=C(NNC(=S)NC(=O)c1cn(-c2ccccc2)nc1-c1ccccc1)c1ccncc1`: the inhibition is -0.12%.
The value for `CC(=O)c1ccc(NC(=O)C(C)NCc2ccc(Cl)cc2)cc1` (stereo not given) was 0.85%; that for `Cc1c(C(=O)NCCCc2ccccc2)cccc1[N+](=O)[O-]` was 0.92%; that for `COC(=O)CCC(=O)N1CCCC(CO)(Cc2ccccc2)C1` (stereo not given) was 0.1%.
For `CCC(C(=O)Nc1ccc(C(C)C)cc1)c1ccccc1` (stereo not given), the inhibition is 0.19%.
The value for `O=C(O)c1cccc(NC(=O)c2cc(-c3cccc(Cl)c3)nc3ccccc23)c1` was -0.61%.
On to `CCC(C)(C)NC(=O)C(c1cccc(OC)c1OC)N(CC(C)C)C(=O)CCC(=O)Nc1cc(C)on1` (stereo not given), for which the inhibition is 1.31%.
The value for `O=C1c2cccc3c([N+](=O)[O-])ccc(c23)C(=O)N1CC1CCCO1` (stereo not given) was 0.98%.
As to `COc1ccc(NS(=O)(=O)c2cc(NC(=O)C3CCCCC3)ccc2N2CCOCC2)cc1`, the inhibition is 0.89%.
Next, `O=C(CN(c1cccc(Cl)c1)S(=O)(=O)c1ccccc1)NN=C1CCCC1`: 0.27%; `COc1ccc(C(=O)Nc2ccc(N3CCC(C)CC3)cc2)cc1Br`: 1.32%.
For `O=C1N/C(=N\N=C\c2ccco2)SC1Cc1ccc(F)cc1` (stereo not given), the inhibition was -0.31%.
Take `CSc1ccccc1NC(=O)Cc1ccc(Br)cc1`: the inhibition is 1.94%.
As to `COc1ccc(-c2[nH]ncc2CN(Cc2nccn2C)C(C)C)cc1F`, the inhibition is 2.14%.
The value for `Nc1ccc(Cl)c(S(=O)(=O)Nc2ccccc2Cl)c1` was 0.19%.
Next, `c1ccc(CN=C2Nc3ccccc3CS2)nc1`: 0.26%; `Cc1c(CCOC(=O)c2cc([N+](=O)[O-])ccc2Cl)sc[n+]1CCCCS(=O)(=O)[O-]`: 1.17%; `CC(C)(C)n1ncc2c(=O)n(Cc3ccc(Cl)cc3)cnc21`: 0.59%.
Next, `COCC(C)NCc1cc(Br)ccc1OC` (stereo not given): 0.42%; `NNc1nc2c(Cl)cccc2s1`: -1.62%.
Regarding `Cc1ccc(C(NC(=O)N2CCCC2)C(Cl)(Cl)Cl)cc1F` (stereo not given), the inhibition was 0.9%.
In the case of `Cc1ccc(O)c(-c2cc(C(=O)Nc3c(C)n(C)n(-c4ccccc4)c3=O)[nH]n2)c1`, the inhibition was 0.33%.
In the case of `CN(C)C(=O)N1CCNCC1`, the inhibition was -0.13%.
The value for `CN(c1ccccc1)S(=O)(=O)c1cc(C(=O)OCC(=O)N2CCN(C(=O)c3ccco3)CC2)ccc1Cl` was 0.19%.
Regarding `Cc1ccsc1C1C(C#N)=C(N)OC2=C1C(=O)CC(C)(C)C2` (stereo not given), the inhibition is 0.69%.
Next, `Cc1ccccc1OCC(O)CN1CCN(c2ccccn2)CC1` (stereo not given): 2.19%; `C/C(=N\Nc1ncc(Cl)cc1Cl)c1cccs1`: 0.7%; `Cc1nn(CCOc2ccc(Br)cc2)c(C)c1[N+](=O)[O-]`: 1.06%.
The value for `Cc1nc(CC(=O)NNS(=O)(=O)c2ccc(F)c(Cl)c2)cs1` was 1.15%; that for `Cc1c(CCO)sc[n+]1CC(=O)OC12CC3CC(CC(C3)C1)C2` was 0.29%; that for `CC(C)NC(=O)c1ccc(Cl)cc1Cl` was -0.21%.
Take `Cc1cccc(C)c1OCC(O)CN1CCCCC1` (stereo not given): the inhibition is 0.13%.
For `C#CCOCCOCCOCCNc1nc(N2CCN(C(=O)[C@H](CCCCN)n3cc([C@@H](N)C(C)CC)nn3)CC2)nc(N2CCN(C(=O)[C@H](Cc3ccc(O)cc3)n3cc([C@@H](N)C(C)CC)nn3)CC2)n1` (stereo not given in full), the inhibition was 0.44%.
As for `COc1ccc(CNC(=O)COC(=O)/C=C/c2ccc(S(=O)(=O)N3CCOCC3)cc2)cc1`, the inhibition is -0.38%.
The value for `CCn1c(-c2cccnc2Cl)nc2cc(C)c(C)cc21` was 0.26%.
The value for `C=CCn1c(SCc2ccc(Cl)c(Cl)c2)nnc1C(CO)NC(=O)c1ccc(OC)cc1` (stereo not given) was 1.4%; that for `COc1ccccc1NC(=O)CCSc1nnc(-c2ccc(O)cc2)o1` was 0.42%.
The value for `N#Cc1c(NC(=O)C2CCCO2)sc2c1CCCCC2` (stereo not given) was 1.4%; that for `Cc1c(Cl)c([N+](=O)[O-])nn1CC(=O)NCC1CCCO1` (stereo not given) was -0.1%; that for `CC(=O)N(CN1C(=O)C2C3C=CC(C3)C2C1=O)c1cccc(Cl)c1` (stereo not given) was 0.48%.
As for `COc1ccc(Br)cc1/C=N/Nc1ccc(Cl)c(C(=O)O)c1`, the inhibition is -0.4%.
As to `COc1ccc2c(-c3ccccc3)cc(SCC(=O)N(C)C3CCS(=O)(=O)C3)nc2c1` (stereo not given), the inhibition is 1.15%.
As for `COc1cc2[nH]c(=S)n(Cc3ccc(F)cc3)c(=O)c2cc1OC`, the inhibition is 0.4%.
For `CS(=O)(=O)c1ccc2nc(NC(=O)c3ccc(Cl)nc3)sc2c1`, the inhibition is 0.4%.
In the case of `CCCn1nc(NS(=O)(=O)c2ccccc2)c2cc3cc(C)ccc3nc21`, the inhibition was 0.68%.
Turning to `C/C(CC1CC(C)(C)OC1=O)=N/Nc1nc(-c2ccccc2)cs1` (stereo not given), the inhibition is -0.4%.
Next, `COC(=O)c1ccc(COC(=O)c2cnccn2)cc1`: 0.17%; `CCCc1cc(=O)[nH]c(SCc2cc(=O)oc3c(C)c(C)ccc23)n1`: -1.22%.
Next, `c1ccc2c(c1)OCCOCCOCCO2`: 0.51%.
As to `CNC(=O)C(=O)N/N=C/c1ccccn1`, the inhibition is -0.01%.
Regarding `CC(=O)c1ccc(NC(=O)CSC(=S)N2CCCC2)cc1`, the inhibition was 0.83%.
The value for `COC(=O)c1ccc(CSc2nncn2N)cc1` was -0.7%; that for `CN(C)CCOc1ccc(Cl)cc1C(C)(C)C` was 0.53%.
The value for `COC(=O)C(C(=O)Nc1cccc(Cl)c1C)C1CCCC1` (stereo not given) was -0.03%; that for `CC1CCCN(CC(O)COc2ccc3c(c2)OCO3)C1` (stereo not given) was 0.12%; that for `Cc1cc(/C=C2/SC(=O)N(CC(=O)N3CCCC3)C2=O)ccc1N1CCOCC1` was 1.48%.
In the case of `O=C(CCS(=O)(=O)Cc1ccccc1)Nc1ccc2c(c1)OCCO2`, the inhibition is 0.73%.
The value for `CCS(=O)(=O)c1ccc(O)c(NC(=O)COc2ccc(Cl)cc2)c1` was 0.2%.
On to `COc1cc(OC)c(C(=O)N2CCCC2)cc1OC`, for which the inhibition is 1.33%.
Regarding `COc1ccc(-n2nnnc2SCC(=O)NCc2cccs2)cc1`, the inhibition was 2.4%.
Next, `CCC(=O)c1ccc(N2CCN(C(=O)c3cc([N+](=O)[O-])ccc3F)CC2)c(F)c1`: 2.09%.
Regarding `CCCCC(=O)Nc1ccc(C(=O)Nc2cc(C(F)(F)F)ccc2Cl)cc1`, the inhibition is -0.36%.
The value for `Nc1nc(CC(=O)CSc2ccc(Cl)cc2)nc(Nc2ccc(F)cc2)n1` was 0.01%; that for `O=C(c1ccc(N2CCOCC2)c([N+](=O)[O-])c1)N1CCN(S(=O)(=O)c2cccs2)CC1` was 0.44%; that for `Cc1cccc2cc(CN(Cc3ccc4c(c3)OCO4)Cc3nnnn3C3CCCC3)c(=O)[nH]c12` was 7.85%.
On to `COc1cccc(NC(=S)NC(=O)c2c(Cl)c(C)nn2C)c1`, for which the inhibition is -0.45%.
The value for `CC1CN(CCCOc2ccccc2-c2ccccc2)CC(C)O1` (stereo not given) was 3.45%.

Source of the values: PubChem BioAssay AID1326 (NMMLSC, 2008).
